# Screens from PubChem.
# A selection: hits, their analogues and other compounds. The true share with any hit is near 19%.
# Lassa entry inh – blocks Lassa virus binding to or entry into cells. Lassa virus pseudotype entry inhibition, cell reporter. Potency, µM (top dose mostly 37.9 µM), for inactives: at the top dose activity change, negative = inhibition, usual class: inhibitors. 300,000 compounds, 1.2% hits; calls by dose curve; tested in HEK293 cells; also: potency is read from the fitted curve at half-maximal effect; % is scaled to controls: 0 for no effect and ±100 for the full control effect; nearly all actives have a fitted effect of over 50% in size
# MARV entry inh – blocks Marburg virus binding to or entry into cells; Marburg virus pseudotyped entry inhibition, cell reporter; Potency, µM (series often up to 37.8 µM), for the others: at the highest dose activity change, negative = inhibition, hits mostly inhibitors; 300,000 compounds, 1.8% hits; calls by dose curve; tested in HEK293 cells; also: potency is read from the fitted curve at half-maximal effect; % is scaled to controls: 0 for no effect and ±100 for the full control effect
# CHX counter – affects cycloheximide protein synthesis inhibition readout, counter-screen; AID 2314; cell reporter, cycloheximide protein synthesis inhibition counterscreen; max response, %; 300,000 compounds, 12% hits; in the data active = max response mostly above about 13%, no sharp cut-off; inactive = mostly below about 14%; also: read at 38.3 µM for the half of the compounds with a filed dose; 0% is about no effect
# Pf growth 96h – P. falciparum growth inhibition at 96 hours | AID 504834 | 320,000 compounds, 6.9% hits | Potency, µM (top dose mostly 28.7 µM), inactives show at the top dose activity change, negative = inhibition, hits mostly inhibitors | P. falciparum luciferase reporter growth, 96 h; also: potency is read from the fitted curve at half-maximal effect; % is scaled to controls: 0 for no effect and ±100 for the full control effect
#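 Two-generation exposure (96 h) targets delayed-death phenotype. Reporter parasites carrying integrated firefly luciferase, in red cells at 2% hematocrit and 0.05% parasitemia final, kept at 37 C, 5% CO2; luminescence loss indicates inhibition.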
# Pf growth 48h – inhibits P. falciparum growth in the first generation, 48 h; P. falciparum luciferase growth in erythrocytes, 48 h; AID 504832; 310,000 compounds, 5.9% hits; Potency, µM (doses to about 28.7 µM), for inactives: at the top dose activity change, negative = inhibition, hits mostly inhibitors; also: potency is read from the fitted curve at half-maximal effect; % is scaled to controls: 0 for no effect and ±100 for the full control effect
#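 Cell-based growth assay: transgenic P. falciparum expressing firefly luciferase, cultured in red cells within RPMI 1640 containing 0.5% w/v Albumax, 24 mM bicarbonate and gentamycin. A drop in luciferase activity indicates inhibition.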
# Shiga toxin inh – blocks Shiga toxin action in Vero cells; Vero cells, Shiga toxin protein synthesis inhibition reporter; inhibition, % at 38.7 µM; 290,000 compounds, 9.2% hits; in the data active = inhibition mostly above about 28%, no sharp cut-off; inactive = mostly below about 43%; also: 0% is about no effect
# * hit, by the source's call; i = inactive; ? = inconclusive; . = not tested or not shown; [ ] = another dose, or the depositor's remark. Unless noted, calls follow the shape of the dose curve; as a rule, active = well fitted inhibition curve with a large enough effect; inconclusive = small, poorly fitted or top-dose-only effect, or another doubt; inactive = no such curve, though single readings can be large or run the other way.
SMILES,Lassa entry inh,MARV entry inh,CHX counter,Pf growth 96h,Pf growth 48h,Shiga toxin inh
O=C(CCCOc1ccccc1)N1CCc2ccccc2C1,-13%,?,39*,11%,66%,85*
CCN(CC(=O)Nc1ccc2c(c1)OCCO2)C(=O)CC(NC(C)=O)c1ccccc1 (centres undefined),?,-2%,.,11%,-16%,.
CCCC(=O)N1CCc2cc(-c3nc(N)sc3C)ccc21,-11%,20%,49*,84%,108%,79*
Cc1ccc(C(=O)OC(C)C(=O)NC2CCCCC2)cc1S(=O)(=O)N1CCCCC1 (centres undefined),.,.,.,?,7.4µM*,.
O=C(C1=C[C@H](c2ccc3c(c2)OCO3)C[C@H](OCCCCO)O1)N1CCN(Cc2ccccc2)CC1,.,.,-1,13µM*,?,-5
Cc1ccc(NS(=O)(=O)c2cc(-c3cc(C)no3)ccc2C)c(Cl)c1,-13%[46.1 µM],.,.,.,.,.
COc1ccc(CNC(=O)Cc2cccs2)cc1,.,.,43*,?,60%,61*
COc1ccc(C(=O)/C=C/c2cc(OC)c(O)c(OC)c2)c(F)c1,13µM*,?,6,?,-7%,9
O=C(O)c1cc(N/N=C/c2ccncc2)ccc1Cl,?,-20%[46.1 µM],21*,442%,155%,59*
CC(=Nc1ccc2c(c1)CCC2)c1c(O)n(C)c(=O)n(C)c1=O,-9%,-1%,-5,37%,7%,-16
Cc1cc2[nH]c3c(c[n+](C)c4ccccc34)c2cc1C,.,.,6,?,0.47µM*,-10
CCS(=O)(=O)c1ccc2oc(SCC(=O)Nc3ccc(OC)cc3OC)nc2c1,.,.,2,-3%,29%,24
Cc1ccc(C)c(OCCSc2nc3ccccc3n2CC(=O)N2CCOCC2)c1,0%[46.1 µM],-3%[46.1 µM],.,.,.,.
CNC(=O)c1c(NC(=O)c2cccc(C)c2)sc2c1CCC2,4%,?,32*,-22%,-19%,71*
COc1cccc(NC(=S)N2CCN(S(=O)(=O)c3ccc(F)cc3)CC2)c1,22%[46.1 µM],-3%[46.1 µM],6,?,1.9µM*,-7
CCc1ccccc1N(CC(=O)O)S(C)(=O)=O,1%,0%[46.1 µM],-2,15µM*,11%,0
O=C(CCC(=O)N1CCN(c2ccc(F)cc2)CC1)c1ccc(F)cc1,-16%,?,5,23%,8%,7
CC1=NN(c2ccc(C)cc2)C(=O)/C1=C\C=C\c1ccccc1,10%,3%,-1,?,13µM*,3
COc1ccc(C)cc1NS(=O)(=O)c1c(C(=O)N2CCC(C)CC2)c(C)n(C)c1C,2%[46.1 µM],.,.,.,.,.
Cc1ccccc1NC(=O)c1nnn(-c2ccc3c(c2)OCCO3)c1N,?,?,53*,?,85%,80*
O=C(OCc1cc([N+](=O)[O-])cc2c1OCOC2)c1cccnc1SC(F)F,1%,-1%,.,0%,?,.
COc1ccc(CN(C(=O)c2nsc(Cl)c2Cl)C(C(=O)NC2CCCCC2)c2ccc(OC)cc2)cc1 (centres undefined),?,15µM*,-2,?,?,-4
CCCCn1c(N)c(S(=O)(=O)c2ccc(C)cc2)c2nc3ccccc3nc21,?,10µM*,-4,12µM*,?,-8
COc1cc(Cl)ccc1OCc1cc(C(=O)N2CCN(c3ccccn3)CC2)no1,.,.,12,-10%,11%,17
COc1cccc(CNC(=O)c2cnc(N3CCCC3)nc2C)c1,-2%[46.1 µM],.,.,.,.,.
SMILES,Lassa entry inh,MARV entry inh,CHX counter,Pf growth 96h,Pf growth 48h,Shiga toxin inh
O=C(NCCc1ccccc1)C1CCN(S(=O)(=O)N2CCC3(CC2)OCCO3)CC1,-5%,4%,-3,55%,-14%,1
Brc1ccc(-c2noc(-c3ccccn3)n2)o1,?,?,45*,39%,246%,81*
COc1ccc(C)cc1NC(=O)C(NC(=O)c1cc(OC)c(OC)c(OC)c1)C(C)C (centres undefined),-5%,-9%[14.2 µM],-2,13µM*,-35%,-5
CCN(CC)S(=O)(=O)c1ccc2[nH]cc(C(=O)NCCN3CCCCC3C)c(=O)c2c1 (centres undefined),-12%,-4%,-2,.,4.1µM*,-10
O=C(NCc1cccnc1)C1CCC(c2ccc(Cl)cc2)CC1 (centres undefined),-20%,?,-2,?,?,-5
CCC(=O)Nc1cc2nn(-c3ccc(C)cc3)nc2cc1C,?,?,44*,?,i,109*
Nc1c(S(=O)(=O)c2cc(Cl)ccc2Cl)c2nc3ccccc3nc2n1CCN1CCOCC1,?,-2%,-4,.,13µM*,-16
O=C(COc1ncnc2ccccc12)N1CCN(c2ccccc2)CC1,7%,-9%[46.1 µM],8,-1%,12%,21
CCOC(=O)C1=C(c2ccccc2)NC(SCC)=C(C#N)C1c1cccnc1 (centres undefined),-21%,?,5,8.3µM*,?,2
Cc1ccc(NC(=S)NCC23C=CC(O2)C2C(=O)N(c4ccc(C)cc4)C(=O)C23)cc1 (centres undefined),9%,4%,56*,?,?,7
Cc1cc2ccccn2c1C(=O)c1ccccc1Br,?,?,6,-7%,-8%,-8
Cc1ccc(C)c(NC(=O)COC(=O)CCc2ccc(S(=O)(=O)N3CCOCC3)cc2)c1,2%,9%[46.1 µM],-2,16%,51%,25
CCOC(=O)C1CCN(C(=O)c2ccc(C)o2)CC1,12%[46.1 µM],12%,.,.,.,.
C/C(=C\C(=O)c1ccc(Br)cc1)Nc1ccc(Cl)cc1,18%,?,20,58%,64%,36*
C/C(=N/NC(=O)CNC(=O)COc1ccccc1)c1ccc(Cl)cc1,?,4%[46.1 µM],12,27%,19%,-3
COc1cccc(OCC(=O)N2CCCc3ccccc32)c1,16%[46.1 µM],?,37*,7%,18%,26
CC(C)(C)c1csc(NC(=O)c2cccnc2)n1,.,.,13*,15µM*,?,17
COc1ccc(NC(=O)c2sc3nc4c(cc3c2N)CCCCCC4)cc1OC,-30%[46.1 µM],7%[46.1 µM],.,.,.,.
O=C(NCCCNC(=O)c1cccs1)c1cccs1,-2%,10%,-2,55%,11%,15
CC(=O)N(CCc1ccccc1C)Cc1cc2ccc(C)cc2[nH]c1=O,7%,?,-8,-27%,-23%,-9
COc1ccc(OC)c(S(=O)(=O)N/N=C\c2ccc3c(c2)OCO3)c1,12%[46.1 µM],5%[46.1 µM],44*,-31%,61%,73*
O=C(COC(=O)c1cc(=O)[nH]c2ccccc12)Nc1ccccc1F,-8%[46.1 µM],3%[46.1 µM],.,.,.,.
